Activity calls are given as the source filed them. Where a call stands in place of a potency, no number is given. Calls follow the shape of the full dose curve.
Test: G protein-coupled receptor (GPCR) small molecule agonists, calcium flux assay: HEK293 wild type cell line counter screen (AID 1920065)
Settings: HEK293 WT calcium flux, fluorescence, agonist mode; series mostly up to 57.6 µM
Text: U.S. Tox21 Program National Center for Advancing Translational Sciences [NCATS] Division of Preclinical Innovation [DPI] U.S. Environmental Protection Agency [EPA] National Institutes of Environmental Health Sciences [NIEHS] National Toxicology Program [NTP] U.S. Food and Drug Administration [FDA] Assay overview: The increased intracellular calcium release that occurred upon G protein-coupled receptor (GPCR) activation led to the frequent use of calcium flux assays to detect GPCR activation. For the purpose of studying and screening compounds that may activate GPCR, receptor-overexpressing models were typically generated using Hek293 wild-type (WT) cells. In order to eliminate the compounds that may have induced calcium release for non-specific activation, a counter-assay utilizing calcium flux on Hek293 WT cells was performed. The data were formulated in order to serve as a control for any calcium flux detection utilizing Hek293 cells with either GPCR overexpression or gene modification. The procurement of Hek293 WT cells from ATCC. Fluorescence intensity can be utilized to determine the activation of the compound in a calcium flux assay. As a counter control, this cell line was utilized to screen the Tox21 10K compound library.
Assay Protocol Summary: Hek293 cells were dispensed at 1500cells/4uL/well in 1536-well black wall/clear bottom plates using a multidrop dispenser. After the assay plates were incubated at a 37 C/5% CO2 incubator for 18 hours, 4 uL of Calcium Dye Solution was added to each well. The plates were incubated at 37 C for 1 hour. For agonist mode, 23 nL of compounds dissolved in DMSO, positive control (ATP) or DMSO only was transferred to the assay plate by a pin tool station. The fluorescence intensity in the plates was measured using FDSS 7000EX kinetic plate reader with a filter set of Ex/Em=480/540 for 3 min at 1 sec intervals. Each test compound was measured at 15 concentrations and in triplicates.

Compound	Potency
CCOCN(C(=O)CS(=O)(=O)O)c1c(C)cccc1CC	inactive
CN1CCN(C(=O)C2CCCCC2)CC1	inactive
CO[C@H]1C=CO[C@@]2(C)Oc3c(C)c(O)c4c(O)c(c5c(c4c3C2=O)=NC2(CCN(CC(C)C)CC2)N=5)NC(=O)/C(C)=C\C=C/[C@H](C)[C@H](O)[C@@H](C)[C@@H](O)[C@@H](C)[C@H](OC(C)=O)[C@@H]1C	inactive
O=C(O)C1(C(=O)Nc2ccc(Cl)cc2Cl)CC1	inactive
C=C1C(=C/C=C2\CCC[C@]3(C)[C@@H]([C@H](C)/C=C/[C@@H](O)C4CC4)CC[C@@H]23)C[C@@H](O)C[C@@H]1O	inactive
CC(C)(C)CC(C)(C)c1ccc(OCCO)cc1	inactive
Cc1ccc(NC(=O)c2ccc(CN3CCN(C)CC3)cc2)cc1Nc1nccc(-c2cccnc2)n1	inactive
CCOC(=O)OCC	inactive
N#CCCOCCC#N	inactive
O=C(c1ccc(O)c(O)c1)c1ccc(O)cc1O	inactive
Nc1ccc(N=Nc2ccc(N)cc2)cc1	inactive
C=Cc1ccc(C(C)(C)C)cc1	inactive
CCCCCCCCCCCCSCCOCCO	inactive
Cc1ccc(Nc2c(F)cccc2Cl)c(CC(=O)O)c1	inactive
O=C1CCc2cc(OCCCCc3nnnn3C3CCCCC3)ccc2N1	inactive
COc1ccc2nc(S(=O)Cc3ncc(C)c(OC)c3C)[nH]c2c1 (stereo not given)	inactive
O=C(Nc1ccccc1)OCC(CN1CCCCC1)OC(=O)Nc1ccccc1 (stereo not given)	inactive
CCCC[N+](C)(CCCC)CCCC	inactive
CCCCCCCC/C=C\CCCCCCCCO	inactive
Cc1c(N)c(=O)n(-c2ccccc2)n1C	inactive

Compound	Potency
COC(C(=O)O)c1ccccc1 (stereo not given)	inactive
CCOC(=O)c1ccc(N(C)C)cc1	inactive
O=C(Nc1ccc(C(=O)O)c(O)c1)c1ccccc1	inactive
C[C@H]1[C@@H](c2ccccc2)NC(=O)N1C	inactive
CC1(C)CCC(C)(C)c2cc(C(=O)Nc3ccc(C(=O)O)cc3)ccc21	inactive
CC(C)C[C@H](NC(=O)[C@H](Cc1ccccc1)NC(=O)c1cnccn1)B(O)O	inactive
Sc1nc2ccccc2s1	inactive
CCN(Cc1ccncc1)C(=O)C(CO)c1ccccc1 (stereo not given)	inactive
CCCCN(CCCC)c1ccc(C(=O)c2ccccc2C(=O)O)c(O)c1	inactive
CC(C)(C)c1ccc(OCC2CO2)cc1 (stereo not given)	inactive
C[C@@H](c1ncncc1F)C(O)(Cn1cncn1)c1ccc(F)cc1F (stereo not given in full)	inactive
CC(C)(C)Cl	inactive
COc1cccc(N(C)C(=S)Oc2ccc3c(c2)CCCC3)n1	inactive
CC[C@@]1(c2ccccc2)NC(=O)N(C)C1=O	inactive
Nc1ccccc1Nc1ccccc1	inactive
C=COCCOCCOC=C	inactive
Cc1ccc(O)c([C@H](CCN(C(C)C)C(C)C)c2ccccc2)c1	inactive
CCC(=O)C1CC(C(C)C)CC=C1C (stereo not given)	inactive
C=C1C(C)(C)[C@@]2(Cl)C(Cl)[C@]1(Cl)C(Cl)(Cl)C2(Cl)Cl (stereo not given in full)	inactive
O=C(/C=C/c1ccc([N+](=O)[O-])cc1)c1ccccc1	inactive

Reference: PubChem BioAssay (Tox21)
